The values below come from PubChem BioAssay AID1559 (National Center for Advancing Translational Sciences (NCATS), 2009).

Results filed as inconclusive are left out. Calls of active or inactive are those of the source. Calls come from the whole dose curve; as a rule, active = well fitted curve in the direction sought with a large enough effect; inconclusive = small, poorly fitted or top-dose-only effect, or another doubt; inactive = no such curve, though single readings can be large or run the other way.

Sequence of Microtubule-associated protein tau (Homo sapiens) (P10636 561-689 P618L limits assumed): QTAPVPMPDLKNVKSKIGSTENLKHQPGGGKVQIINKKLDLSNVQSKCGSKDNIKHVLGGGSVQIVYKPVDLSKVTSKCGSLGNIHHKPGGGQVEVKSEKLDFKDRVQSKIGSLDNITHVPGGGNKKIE

The target of this assay is Microtubule-associated protein tau (Homo sapiens) (UniProt P10636). The assay can be described thus: Confirmation Concentration-Response Assay for Inhibitors of Tau Fibril Formation, Fluorescence Polarization. As to conditions: recombinant tau K18 P301L (four-repeat tau fragment) heparin fibrillization, Alexa594 FP; series mostly up to 57.1 µM; activity change, negative = inhibition: at the top concentration. An excerpt:
NIH Molecular Libraries Probe Production Network [MLPCN] NIH Chemical Genomics Center [NCGC] MLPCN Grant: X01 MH083262-01 Assay Provider: Carlo Ballatore, University of Pennsylvania NCGC Assay Overview: The microtubule-associated protein tau is an abundant protein in the axons of neurons that stabilizes microtubules. With its ability to modulate microtubule dynamics, tau contributes directly or indirectly, to key structural and regulatory cellular functions. Particularly important is the influence tau exerts on axonal transport, which allows signaling molecules, trophic factors and other essential cellular constituents to travel along the axons. Under pathological conditions, tau becomes sequestered into insoluble aggregates called neurofibrillary tangles. This phenomenon is believed to have pathological consequences by promoting axonal transport deficits that ultimately lead to synaptic dysfunction and neuronal loss. To identify inhibitors of tau aggregation, a heparin-induced tau fibril formation assay was used that employed a recombinantly expressed fragment of tau, K18 (Q242-E372), bearing a P301L mutation (Gustke et al. 1994; Hong et al. 1998). […] Gustke, N., B. Trinczek, et al. (1994). "Domains of tau protein and interactions with microtubules." Biochemistry 33(32): 9511-22. Hong, M., V. Zhukareva, et al. (1998). "Mutation-specific functional impairments in distinct tau isoforms of hereditary FTDP-17." Science 282(5395): 1914-7. Li, W. and V. M. Lee (2006). "Characterization of two VQIXXK motifs for tau fibrillization in vitro." Biochemistry 45(51): 15692-701. von Bergen, M., S. Barghorn, et al. (2001). "Mutations of tau protein in frontotemporal dementia promote aggregation of paired helical filaments by enhancing local beta-structure." J Biol Chem 276(51): 48165-74.
For screening, 2 uL/well human K18 P301L (15 uM unlabeled and 0.24 uM Alexa 594-labeled tau final concentrations) in reagent buffer (100 mM sodium acetate pH 7) was dispensed into black solid 1536-well plates (Grenier) using a solenoid-based dispenser. Following transfer of 23 nL compound or DMSO vehicle by a pin tool, 2 uL/well heparin (20 uM final concentration) in reagent buffer was added and the plate centrifuged 15 s at 1000 RPM. Plates were incubated 6 hr at 37 C and then 1 uL/well ThT (30 uM final concentration) was added. After a 1 hr ambient incubation, the plates were read by an Envision (Perkin Elmer) to monitor Alexa 594 FP (555 nm excitation and 632 nm emission). Keywords: NIH Roadmap, MLPCN, MLI, MLSMR, NCGC, qHTS, tau, tauopathies, Alzheimer's disease, fibril, neurodegeneration, aggregation
With `CCOC(=O)c1nn(-c2ccccc2)c(=O)c2c(NC(=O)c3ccccc3)scc12`, the “activity change, negative = inhibition” value is -5.82% (inactive).
On to `O=C(NCCCO)Nc1ccc2nc(-c3ccco3)c(-c3ccco3)nc2c1`, for which the Potency was 7.94 µM (active).
On to `Cc1nc2ccccc2oc1=O`, for which the “activity change, negative = inhibition” value is -4.6% [at 100 µM] (inactive).
As for `O=S(=O)(c1ccc2nc(-c3ccco3)c(-c3ccco3)nc2c1)N1CCOCC1`, the Potency was 7.94 µM (active).
As to `Cc1ccc(NCc2cc3cc4c(cc3n(CC(=O)Nc3ccc(C)cc3)c2=O)OCCO4)cc1`, the “activity change, negative = inhibition” value was -7.5% [at 100 µM] (inactive).
Consider `CCOC(=O)N1CCN(C(=O)CN2C(=O)/C(=C\c3cccc(OC)c3)SC2=S)CC1`, for which the “activity change, negative = inhibition” value is -18.3% (inactive).
Consider `COC(=O)c1c(NC(=O)C(C)(C)C)sc2c1C(C(=O)OC)CC2` (configuration not stated), for which the “activity change, negative = inhibition” value is -2.5% [at 100 µM] (inactive).
Regarding `O=C(Nc1nc2ccc(S(=O)(=O)N3CCCC3)cc2s1)c1ccc(F)cc1`, the “activity change, negative = inhibition” value was -4.75% [at 100 µM] (inactive).
The same measure, in the same setting: then `Cn1[nH]c(CSc2ccc(Cl)cc2)cc1=O`, with -3.05% [at 100 µM] (inactive).
As to `COc1ncc(-c2ccccc2)cc1N`, the “activity change, negative = inhibition” value is -4.28% (inactive).
On the same count and under the same terms, then `O=C(Cc1ccccc1)Nc1sc2c(c1C(=O)Nc1cccc(Cl)c1)CCCC2`, with 0.795% (inactive).
For the compound `COc1ccc2c(c1)c(CC(=O)Nc1ccc(C(C)=O)cc1)c(C)n2C(=O)c1ccc(Cl)cc1`, the “activity change, negative = inhibition” value is -10.6% [at 100 µM] (inactive).
In the case of `CC1CCc2c(sc(NC(=O)Cc3ccccc3)c2C(=O)Nc2ccc(Cl)cc2)C1` (configuration not stated), the “activity change, negative = inhibition” value was -21% (inactive).
As to `Cc1cc2c(N)cccc2nn1`, the Potency was 39.8 µM (active).
On to `COC(=O)c1c(N)sc2c1C(C(=O)OC)CC2` (configuration not stated), for which the “activity change, negative = inhibition” value was -9.74% (inactive).
As to `COc1ccc(NC(=O)c2c(NC(=O)Cc3ccccc3)sc3c2CCCC3)cc1`, the “activity change, negative = inhibition” value was -3.97% (inactive).
Same read-out and setting: then `O=C(Cc1ccccc1)Nc1sc2c(c1C(=O)Nc1ccc(Cl)cc1)CCCC2`, with 0.795% (inactive); and `COc1ccc(CNC(=O)Cn2nc(C)n3cccc3c2=O)cc1`, with -2.55% [at 100 µM] (inactive); and `CC(C)(C)c1ccc(NC(=O)N2CCN(c3ccc([N+](=O)[O-])cn3)CC2)cc1`, with -12.9% [at 100 µM] (inactive).
Same read-out and setting: the result for `CCOC(=O)c1ccc(-n2nc(C(=O)OCC)c3csc(N)c3c2=O)cc1` reads -19.3% (inactive).
Same read-out and setting: the result for `NCCc1ccc(O)c(O)c1` reads -3.85% [at 100 µM] (inactive).
As to `CCOC(=O)c1nn(-c2ccc(OC)cc2)c(=O)c2c(NC(=O)Cc3ccccc3)scc12`, the “activity change, negative = inhibition” value was 2.38% (inactive).
With `CC(=O)Nc1sc(C)c2cnn(-c3ccccc3)c(=O)c12`, the “activity change, negative = inhibition” value is -5.35% (inactive).
Still for that read-out and setting: the result for `O=C(Nc1ccccc1)Nc1ccccc1` reads -2.15% [at 100 µM] (inactive); that for `CCOC(=O)c1c(N)sc2c1CCOC2`, -6.49% (inactive).
Still for that read-out and setting: then `CC(C)c1ccc(NS(=O)(=O)c2ccc3[nH]cc(C(=O)NCCc4ccccc4)c(=O)c3c2)cc1`, with -17.1% [at 100 µM] (inactive).
In the case of `O=C(Cc1ccccc1)Nc1sc2c(c1C(=O)Nc1ccc(Br)cc1)CCCC2`, the “activity change, negative = inhibition” value was -13.5% (inactive).
